# Data published in the supplement of paper PMC12632987.
# T1: USP38, Q8NB14
# T1 chain: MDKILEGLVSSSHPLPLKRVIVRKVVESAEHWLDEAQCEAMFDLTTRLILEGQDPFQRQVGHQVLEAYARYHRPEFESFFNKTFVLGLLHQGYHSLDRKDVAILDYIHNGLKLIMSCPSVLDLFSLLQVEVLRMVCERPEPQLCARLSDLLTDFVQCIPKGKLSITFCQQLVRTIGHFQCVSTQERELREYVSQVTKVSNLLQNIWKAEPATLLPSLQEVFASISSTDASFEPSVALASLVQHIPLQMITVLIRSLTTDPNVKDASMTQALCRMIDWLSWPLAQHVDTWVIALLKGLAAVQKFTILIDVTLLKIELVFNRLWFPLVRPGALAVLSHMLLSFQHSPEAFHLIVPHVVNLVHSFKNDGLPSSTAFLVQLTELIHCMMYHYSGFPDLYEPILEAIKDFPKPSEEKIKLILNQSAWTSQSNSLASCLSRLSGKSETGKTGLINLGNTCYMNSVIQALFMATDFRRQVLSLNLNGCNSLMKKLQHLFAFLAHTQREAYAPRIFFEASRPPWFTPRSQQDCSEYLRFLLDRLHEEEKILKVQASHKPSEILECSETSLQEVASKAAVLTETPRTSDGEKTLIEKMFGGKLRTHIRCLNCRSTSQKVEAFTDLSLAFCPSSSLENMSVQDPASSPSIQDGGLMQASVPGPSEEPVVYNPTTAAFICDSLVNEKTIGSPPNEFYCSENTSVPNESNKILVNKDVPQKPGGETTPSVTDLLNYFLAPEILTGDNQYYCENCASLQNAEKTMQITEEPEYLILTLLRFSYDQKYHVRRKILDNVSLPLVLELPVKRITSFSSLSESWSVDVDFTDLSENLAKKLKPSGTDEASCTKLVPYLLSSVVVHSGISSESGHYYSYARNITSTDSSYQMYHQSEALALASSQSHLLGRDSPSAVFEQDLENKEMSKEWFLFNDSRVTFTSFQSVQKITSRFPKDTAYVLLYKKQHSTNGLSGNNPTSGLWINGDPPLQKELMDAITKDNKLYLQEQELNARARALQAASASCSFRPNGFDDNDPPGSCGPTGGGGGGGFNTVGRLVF
# Molecular target: T1, USP38, Q8NB14
# Test: median log2 fold change of GCK-ALFA target abundance (FLAG IP / Myc IP barcode read proportion) (log2 ratio); each designed protein is fused to an ALFA-tag nanobody in HEK293 cells to bring the named protein to FLAG-tagged glucokinase (GCK); Myc marks an untargeted standard; higher = target protein stabilised (more abundant)
# Conditions: target protein: 3xFLAG-MCP-GCK-ALFA reporter; HEK293 landing pad (RPLP)
# Outline: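 Binders fused to an ALFA nanobody were recombined as a library into HEK293 landing-pad cells, which were induced with 2 μg mL^−1 doxycycline and then transfected to express a FLAG-tagged target and a Myc-tagged standard. After 48 h, circular RNA barcodes recovered by anti-FLAG and anti-Myc immunoprecipitation of lysates were reverse transcribed, amplified and sequenced. Each binder's target abundance is the median log2 ratio of FLAG to Myc barcode read proportions, from barcodes present at ≥10^−7 in both replicates, binders carrying ≥3 barcodes per replicate, a 10^−6 pseudocount and pooled replicates.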
row,Binder,median log2 fold change
1,usp_38_diff_out_3_136_525 (protein) SVAEAREQIKALEATAKALKESMLKLVEELLKDPNVTPEDLRELKEIVLDSFEDIKAEVEKIKKAHPEVKAEADAAIKKIEAYKKEVEAAFDAAIAAKEA,-0.268
2,usp_38_diff_out_3_124_518 (protein) SEAEELVAKAKELLEKLTKVLEEAEKALDKDLEKAEKLLKEADELLTELSAALLRLRDLAMADPSWRPALKEIEAKANEVIDKYTEVATKFFEKKAEAQE,-0.761
3,usp_38_diff_out_3_65_533 (protein) KVEELLKKAEEKLKEAEKKIRELEERVETDPSLTEEEVNAMLDEAADLIVEAGKYIREAKKLNPDEEQKKRIEELEKRLDEVIDLYVEAGERAFLAVGER,0.0706
4,usp_38_diff_out_4_126_546 (protein) SRKEEFEKLKKEAEEKMKEAKKLLAEALAALDKDPEKALALLDKAWDALGEAAALLREMRRIAADDPELRKEVKKLEEELDELIDEFTEAATRIYLKIAE,-0.11
5,usp_38_diff_out_3_65_540 (protein) EVQELLERAERHLEEAEEIIEELERRTETDPTLTIDEVVEMLDEAADHLVAASEDIKEAKKLNPDEEQKKRIEELEKRLDELIDRYVEAGERAFLAVGER,0.111
6,usp_38_diff_out_3_65_530 (protein) KVEEKLKEAEEHLEKAEELVEELRRLTEEDPTLTADEVVEMLDKIDDELVAAGKAIEEAKKLNPTPEQKKKIEELEKRLDELIDRRIEAAEEAFLRVGEA,0.137
7,usp_38_diff_out_3_136_523 (protein) MLEEVRERVRRLEETAVSLKESMLKLIEELKKDPNVTPEDVEELRKVVLDAFDSLKAEVKEIQERYPEVKEEAEKALETIEKKKKEVDKAFEELIKEKKA,-0.217
8,usp_38_diff_out_4_126_544 (protein) SREAEFAALRAEAEAALAEAERLLAEARAELDKDPEKALELLDRAWDALGRAAALLREMRRIAADDPALRAELAALRARLDALIDEFTAAATEIYEKIAE,-0.215
9,usp_38_diff_out_3_136_522 (protein) SVAAVKAEIERLKATADEMKKSTLRLIAELSKDPNVTPEDVESLKKVVLDSYQDLKDDVKALKAANPEVAAQADAALAAIDANAAEVKAAFDALLKEKKA,-0.0509
10,usp_38_diff_out_3_136_527 (protein) ATAAVRARIRALEETARELKRSSLRLVEELLKDPNVTPEDLEELRKIVLDSFRDLEEEVRRLAAAEPAVAEEARRAEEEIRRYREEVERAFEEAIAAKKA,-0.205
11,usp_38_diff_out_3_65_529 (protein) KVEEEIKKAKKYLEEARKIIEELKEKVKTDPTITEEEVNEMLDEAADLIVKAGEALRKARKLNPDEEQKKEIEKLEKELDELIDEYTEAGREAFLAVGER,0.0941
12,usp_38_diff_out_3_65_534 (protein) EVEELLKEAQKKLKEARAIIEALRERVESDPTITIDEVNARLDEAADKIVEAGQYIREAKKLNPDEEQKKKIEELEKELDEVLDEYRETAEFAFLRVAER,-0.0616
13,usp_38_diff_out_3_124_513 (protein) AEAEKLAKELDKALKELEKLIKEAEKELDKDPEKLKKLLEEADETLDRAAGLYMQLHELAAEDPSTRPLLKKAREKANKVIDRYTEVRTKALERLAELEE,-0.564
14,usp_38_diff_out_3_136_519 (protein) STEEVKEEIKRLEATAESMKESTLKLIEELSKDPNVTPEDVEELKKVVLSAFQDLKDDVKALKEAHPEVKEEADKAEAKIEAYKAEVEAAFDALIAEKKA,0.188
15,usp_38_diff_out_3_65_536 (protein) EVEKLLEEAKKYLEEARKIVEELRREVEEDPTITIDEVNEKLDEAADKIVAAGQKIREAKKLNPDEEQKKQLEELEKELDEVLELYRETAEYAFLKVAER,-0.223
16,usp_38_diff_out_3_65_535 (protein) KIEELLKEAEKYLEEAEKLVEELRRRVESDPTLTIDELNARLDEAADLIVKAGQKIREAKKLNPDEEQKKKLKELEKRLDEVLKKYREAAEEGFLRVAER,-0.384

row,Binder,median log2 fold change
1,usp_38_diff_out_3_65_539 (protein) KVEELLERAQEHLEKAEELVEGLRERTATDPTLTIDEVVAMLDEAADHLVAAAQDIEEAKKLDPDEEQQERLEELQERLDRLIDEYERAGREAFLAVGER,-0.504
2,usp_38_diff_out_3_136_524 (protein) ATAAAKAQIKALEATAKALKEDSLKLVKELLEDPNVTPEDLESLKKIVLSSFDDLIAEVKAIKAAHPEVAAEADKAIKAIEEYKKEVEKAFNEAIAKKKA,-0.221
3,usp_38_diff_out_3_65_538 (protein) EVQKLLEEAQKLLDEATKIIDELKERVESDPTLTIDEVNEMLDKAADKIVAAGEKINEAKKLNPDEEQKKQIEELEKRLDEVIEKYREAAEYAFLRVAER,-0.281
4,usp_38_diff_out_3_124_514 (protein) SRAEALFAKLKELLAKAEELIKKAEEELDKNLEELKKLLEELDKVMDEASRVFMELHELAAEDPAHRPLLKEARAASNKVVTRYTEVVLKALERLAEAEE,-0.179
5,usp_38_diff_out_4_126_547 (protein) GREKEFEKLKKEAEELLKKAKELLEKAKEALDKDPKKAQEYLDKALEYLGKLAKLLREMRRVAEGDPELQKEVKELQKKADELVDEYTKAAEEIYLALAE,0.575
6,usp_38_diff_out_3_65_528 (protein) GVEELLARAEEALRRLEEVIREAEEALKRAEELSAEELDELIRRATRVALEAERIRRELRRAGDSPEIRAAIARLEEAIERLNEVIERLTEALTAKLIAE,0.193
7,usp_38_diff_out_3_65_542 (protein) KVEELLKKAEEKLKEAREKIRELRERVETDPELTEEEIVEMLDEAADLLVEAGEYIREAKKLNPDEEAKKKIKELEKELEELIDEYVEAGERAFLAYGER,0.499
8,usp_38_diff_out_3_136_526 (protein) SVAAVKAQIKALEATARALKEDMLKLVEELLKDPNVTPEDLESLKKIVLDSFDDIIKEVEELAKKYPEVKEEAEKAIKKIEEYRDEVKKAFDEAIKEKKA,0.0442
9,usp_38_diff_out_4_126_545 (protein) SREEEFKKLEKEAEKKIEEAKKLLEEALKELDKDPEKALELLDKAWDALGEAAKLLREMRRVAADDEELRKRYKELEEKLDKLIDEFTKAATYIFEKIAE,-0.694
10,usp_38_diff_out_3_124_517 (protein) SRADELAAEARATLAELNATLAELEAALDTDLERARELAARADELLARLSGLLLELRDLAREDPRYRPTLKELEAEANAAIDRYTELMTRLFEKEAEAAA,-0.553
11,usp_38_diff_out_3_124_515 (protein) AEAEALLAELEELLERAEELIERAEEELDGDLERLRELLEELDEVLDELSAVFMRLHELAAEDPSHRPLLKEARKRSNEVITRATEVRLRALERLAEAAE,0.0853
12,usp_38_diff_out_4_126_543 (protein) DREKAFDELAKEAEALMKEAKEYLEKAKEAMDKDPEKAKEYLDKAYEALGKLSKALREMRRIARDDPELRKRYKELLKKANELVSEFTKVAEELLLKLSE,-0.661
13,usp_38_diff_out_3_65_541 (protein) EIEKLLKEAKKYLEEAKKIIEELRERTRTDPTLTIEEVNEMLDKAADLLVKAGEYIEKAKKLNPDEKQKKEIEKLKKELEELLDEYVEAGEEAYLAVGER,-0.0269
14,usp_38_diff_out_3_65_532 (protein) KVEELLKKAEEKLEEAEKKIKELEKRVKEDPNITEEEVNEMLDEAADLIVEAGKYIREAKKLNPDEEQQERIKELEERLDEVIDLYVKAGEAGFLAVGER,-0.0854
15,usp_38_diff_out_3_124_516 (protein) MKAEKLYEELKKLLKEIEKLIKEAKKELNKDLEELKKLLKELDKKLDELSKVFMELHELAAEDPRYRPLLKEARKESNKVITEATKVKLEALERLAEEEE,0.0275
16,usp_38_diff_out_3_65_537 (protein) EVEELLEEAERRLEEARELIEALRREVESDPSLTIDEVNARLDEAVDLLVEAGEAIRRARRLDPDPEQRERLEELERRLDEVLRLYRETAEFAFLTVAER,-0.264
